Assay outcomes: PubChem BioAssay, National Center for Advancing Translational Sciences (NCATS)
In the library only some 7.4% were active in any assay of this set; here they are far more common.
HEK293 cAMP ctrl – qHTS Assay for Agonists of the Thyroid Stimulating Hormone Receptor: Activators of Intracellular cAMP Concentrations in Parental HEK 293; Potency, µM (highest dose often 57.1 µM), actives largely listed as activators; 2.5% of 73,000 active; parental HEK293 CNG cAMP sensor, membrane potential fluorescence; note: nearly all actives have a fitted effect of over 55% in size
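Parental HEK 293 cells stably expressing a modified CNG channel (no TSHR) report cAMP rise as membrane depolarization. Membrane potential dye with 100 uM RO 20-1724 was loaded for 60 min at room temperature, then compound added for 30 min; fluorescence read at 590 nm.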
TSHR ag – qHTS Assay for Agonists of the Thyroid Stimulating Hormone Receptor; HEK293-CNG-TSHR cells (CNG channel as cAMP sensor), membrane potential dye, cAMP; 0.48% of 73,000 active; Thyrotropin receptor (Homo sapiens), P16473; Potency, µM (doses to about 57.1 µM), actives largely listed as activators; active = well fitted activation curve with a large enough effect in the main read-out, with a control signal flat, not every such curve was filed as active; inconclusive = small, poorly fitted or top-dose-only effect, or a change in a side signal; inactive = no such curve, though single readings can be large or run the other way; reference of the percent scale not stated here;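 note: the control signal comes from parental cells without the receptor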
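cAMP rise detected as CNG-channel membrane depolarization by fluorescent dye (emission 590 nm), 30 min after compound, following 60 min dye loading containing 100 uM RO 20-1724 at room temperature. Cells: TSHR/CNG HEK 293, with parental CNG HEK 293 as control.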
Tau filament bind – qHTS Assay for Tau Filament Binding | AID 596, 2007 | Microtubule-associated protein tau (Homo sapiens), P10636 | Potency, µM (top dose mostly 57.1 µM) | recombinant tau filaments, thioflavin S fluorescence, 15 h; filaments grown with octadecylsulfate alongside compound | 2% of 71,000 active;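 note: actives lower thioflavin S fluorescence by blocking filaments or displacing dye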
Target sequence (P10636 whole entry, looked up): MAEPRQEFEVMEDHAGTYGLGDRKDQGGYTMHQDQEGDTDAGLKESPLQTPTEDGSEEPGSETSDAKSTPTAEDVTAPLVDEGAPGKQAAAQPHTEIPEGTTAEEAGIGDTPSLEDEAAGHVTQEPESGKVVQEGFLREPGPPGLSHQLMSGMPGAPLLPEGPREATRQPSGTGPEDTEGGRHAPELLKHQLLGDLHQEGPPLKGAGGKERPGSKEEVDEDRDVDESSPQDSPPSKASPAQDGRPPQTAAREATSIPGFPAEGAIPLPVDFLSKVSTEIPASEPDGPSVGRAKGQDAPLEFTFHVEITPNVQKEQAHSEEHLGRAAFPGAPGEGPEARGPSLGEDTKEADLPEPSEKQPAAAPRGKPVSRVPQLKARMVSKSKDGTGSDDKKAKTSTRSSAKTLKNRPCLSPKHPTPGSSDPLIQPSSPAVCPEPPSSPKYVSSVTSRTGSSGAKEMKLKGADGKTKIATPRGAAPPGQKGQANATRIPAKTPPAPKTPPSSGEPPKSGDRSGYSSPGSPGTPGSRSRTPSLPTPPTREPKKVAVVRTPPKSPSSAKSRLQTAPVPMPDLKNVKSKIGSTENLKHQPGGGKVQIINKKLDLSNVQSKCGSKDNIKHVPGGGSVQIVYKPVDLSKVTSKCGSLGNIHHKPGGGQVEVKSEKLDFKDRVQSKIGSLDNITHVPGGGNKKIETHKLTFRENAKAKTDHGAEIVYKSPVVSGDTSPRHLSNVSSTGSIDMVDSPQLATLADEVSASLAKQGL
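His-tagged recombinant human tau (exons 2, 3, 10; 1 uM final) fibrillized with 30 uM sodium octadecylsulfate, 15 h at 37 C, in pH 7.4 HEPES buffer with 10 uM thioflavine S and 5 mM DTT. Reduced ThS fluorescence (450/510 nm) marks activity.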
CRE-bla Fsk – Cell signaling CRE-BLA (Fsk stim) | CHO CRE-bla reporter (cAMP response element driving beta-lactamase), forskolin EC10, beta-lactamase ratio | Potency, µM (titrated, usually from 38.2 µM), usual class: activators | 2.5% of 71,000 active; active = well fitted activation curve with a large enough effect in the signal ratio, with a control signal flat, not every such curve was filed as active; inconclusive = small, poorly fitted or top-dose-only effect, or effect the other way, or a change in a side signal; the % refers to the signal ratio
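AC50 values, positive or negative, reflect shifts in EC10 NKH 477-induced CRE-bla reporter activity in CHO cells. Incubation lasted 3 h at 37 °C before CCF4 substrate (2 h, room temperature) and ratiometric 460/530 nm reading.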
ERK AVP block – qHTS Assay for Inhibitors of the ERK Signaling Pathway using a Homogeneous Screening Assay. HEK293-V1b, vasopressin-stimulated pERK AlphaScreen. Potency, µM (doses to about 57.5 µM), hits mostly inhibitors. 0.99% of 72,000 active; note: nearly all actives have a fitted effect of over 55% in size
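HEK293 cells stably expressing V1b receptor, seeded overnight in 1% FBS, were treated with compounds for 30 min at 37C, then stimulated 5 min with 25 nM vasopressin; phospho-ERK read by AlphaScreen SureFire after lysis.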
Large screens that a line does not name were inactive; ! = not active in a repeat. Unless noted, calls come from the whole dose curve; as a rule, active = well fitted curve in the direction sought with a large enough effect; inconclusive = small, poorly fitted or top-dose-only effect, or another doubt; inactive = no such curve, though single readings can be large; an effect the other way counts as inactive or inconclusive.

CN(C)c1ccc(-c2ccc3ncnc(N4CCNCC4)c3c2)cc1	Tau filament bind 12.6µM, CRE-bla Fsk inconclusive
Cn1c(Sc2ccc(-c3cccnc3)n2C)ccc1-c1cccnc1	none
Cc1c(C(=O)Nc2ccncc2)oc2ccccc12	ERK AVP block inconclusive
CCCCSc1nnc(-c2cc(Br)ccc2N)c(=O)[nH]1	Tau filament bind 20µM, ERK AVP block inconclusive
Cc1cccc(N2CCN(CC(=O)NCC3CCCCC3)CC2)c1C	HEK293 cAMP ctrl inconclusive, TSHR ag inconclusive, ERK AVP block 25µM
O=S(=O)(CCc1nnc(-c2ccccc2)o1)c1ccc2ccccc2c1	none
COc1cccc(Nc2ncc3nc(-c4ccccc4)c(=O)n(C)c3n2)c1	CRE-bla Fsk inconclusive
CCN(CC)CC(=O)Nc1ccc2c(c1)Nc1ccccc1CC2	Tau filament bind 12.6µM, CRE-bla Fsk inconclusive
Cc1c(C(=O)Nc2ccc(N3CCOCC3)cc2)oc2ccccc12	TSHR ag inconclusive, Tau filament bind 25µM, CRE-bla Fsk inconclusive
C=CCOC(=O)c1sc(N2C(=O)c3oc4ccccc4c(=O)c3C2c2ccco2)nc1C (configuration not stated)	Tau filament bind 10µM
C[N+](C)(C)CC(=O)N/N=C\c1c(O)ccc2ccccc12	none
Cc1ccccc1C(=O)N1CCN(c2ccc(NC(=O)c3ccco3)cc2Cl)CC1	CRE-bla Fsk inconclusive, ERK AVP block 32µM
COc1ccc(CCNC(=O)c2ccc3nc(-c4ccco4)c(-c4ccco4)nc3c2)cc1OC	Tau filament bind 3.16µM, CRE-bla Fsk inconclusive, ERK AVP block 20µM
Nc1c(C(=O)NCCN2CCOCC2)c2nc3ccccc3nc2n1-c1cccc(F)c1	CRE-bla Fsk 7.9µM
COCCCNC(=O)c1c(N)n(-c2cccc(S(N)(=O)=O)c2)c2nc3ccccc3nc12	CRE-bla Fsk 13µM
COc1ccccc1NC(=O)N(Cc1ccc2c(c1)OCO2)Cc1nc2ccccc2c(=O)[nH]1	HEK293 cAMP ctrl inconclusive, TSHR ag inconclusive, CRE-bla Fsk inconclusive
COc1ccc(CN2C(=O)c3cccnc3C2Nc2ccc(OC)c(Cl)c2)cc1 (configuration not stated)	CRE-bla Fsk inconclusive, ERK AVP block inconclusive (no result: TSHR ag)
c1ccc2c(c1)Cc1cc3ccccc3nc1-2	HEK293 cAMP ctrl 20µM, TSHR ag inconclusive, Tau filament bind inconclusive, CRE-bla Fsk inconclusive, ERK AVP block 12.6µM
C[C@@H](COc1ccc(/C=C\c2ccccc2)cc1)[N+](C)(C)C	none
O=C(CSc1nc2c(c(C(F)(F)F)n1)CCc1ccccc1-2)NCc1ccco1	HEK293 cAMP ctrl 25µM, TSHR ag inconclusive
CN(CCOc1ccc(C[C@H](Nc2ccccc2C(=O)c2ccccc2)C(=O)O)cc1)c1ccccn1	HEK293 cAMP ctrl inconclusive, TSHR ag inconclusive, Tau filament bind 39.8µM!, CRE-bla Fsk inconclusive
COc1cc(/C=C/C(=O)c2cccs2)cc(OC)c1OC	none (no result: HEK293 cAMP ctrl, TSHR ag, Tau filament bind, CRE-bla Fsk)
O[Si@](CCCN1CCCCC1)(c1ccc(F)cc1)C1CCCCC1	HEK293 cAMP ctrl inconclusive, TSHR ag inconclusive
CCC(CC)C(=O)NCCNC(=O)C(CC)CC	HEK293 cAMP ctrl inconclusive, TSHR ag inconclusive, CRE-bla Fsk 2µM
O=C1c2ccccc2-c2n[nH]c3cccc1c23	HEK293 cAMP ctrl inconclusive, TSHR ag inconclusive, CRE-bla Fsk 16µM!, ERK AVP block 10µM
COc1ccc(-c2c(=O)n(OCc3ccccn3)c3ccccc3[n+]2[O-])cc1OC	Tau filament bind 2.51µM, ERK AVP block inconclusive
C#CCCCO/N=C1/C[C@@H](O)[C@@H](O)[C@@H]2[C@@H]3C(=O)N(CC)C(=O)[C@H]3CC[C@H]12	none (no result: Tau filament bind, CRE-bla Fsk)
CCCC12CN3CC(C)(CN(C1)C31C(=O)Nc3ccc(C)cc31)C2=O (configuration not stated)	Tau filament bind 20µM
CCOc1cccc(=O)c2c(C)n(Cc3ccco3)c(C)c12	HEK293 cAMP ctrl inconclusive, TSHR ag inconclusive, Tau filament bind 4µM
N#Cc1cc2c(nc1SCc1ccncc1)CCC2	Tau filament bind 6.3µM
CCOC(=O)Cn1c(CN2CC(C)OC(C)C2)nc2c1c(=O)n(C)c(=O)n2C (configuration not stated)	TSHR ag 4µM (no result: ERK AVP block)
O=C(c1noc2c1CCc1ccccc1-2)N1CCOCC1	none
COC(=O)c1cc(OC)c(OC)cc1NC(=O)c1ccccc1	CRE-bla Fsk 0.4µM, ERK AVP block inconclusive
O=S(=O)(O)c1ccc2cc(N=Nc3cc(S(=O)(=O)O)c4cccnc4c3O)ccc2c1	CRE-bla Fsk inconclusive
CC(C)n1c(SCC(=O)N2c3ccccc3Sc3ccccc32)nc2c1c(=O)n(C)c(=O)n2C	HEK293 cAMP ctrl inconclusive, TSHR ag inconclusive, CRE-bla Fsk 1µM
FC(F)(F)c1ccccc1-c1cncnc1NCCN1CCOCC1	CRE-bla Fsk inconclusive
CCOC(=O)c1ccc(Oc2cc(C)nc(SC)n2)cc1	HEK293 cAMP ctrl 3.2µM, TSHR ag inconclusive, CRE-bla Fsk inconclusive
Cc1cccc(-c2nnc(SCC#N)n2-c2ccccc2)c1	CRE-bla Fsk inconclusive, ERK AVP block inconclusive
CCCNC(=O)Cc1cc(=O)[nH]c(=O)[nH]1	HEK293 cAMP ctrl inconclusive, TSHR ag inconclusive, CRE-bla Fsk 2µM (no result: ERK AVP block)
Nc1ncnc2c1nc(Sc1ccc(Cl)cc1)n2[C@@H]1O[C@H]2COP(=O)(O)O[C@@H]2[C@H]1O	CRE-bla Fsk inconclusive
O=C1[C@H]2[C@H]3[C@H](O)[C@H](O)C/C(=N/OC[C@@H](O)COCc4ccco4)[C@@H]3CC[C@@H]2C(=O)N1c1cccc(Oc2ccccc2)c1	none (no result: TSHR ag, Tau filament bind, CRE-bla Fsk)
N[C@H](Cc1cccc(-c2ccccc2CP(=O)(O)O)c1)C(=O)O	ERK AVP block inconclusive
Cc1occc1C(=O)Nc1ccc2ccccc2c1	Tau filament bind 10µM
Cc1nn(-c2ccc(F)cc2)c2nc(N)c(C#N)c(-c3cccs3)c12	CRE-bla Fsk 7.9µM
CCN1C(=C2C(=O)c3ccccc3C2=O)C=Cc2ccccc21	Tau filament bind 13µM
COc1ccccc1-c1cc(C2CC2)nc(N)c1C#N	HEK293 cAMP ctrl inconclusive, TSHR ag inconclusive, CRE-bla Fsk 10µM
COc1cc(C(=O)Nc2nnc(C)s2)cc(OC)c1OC	CRE-bla Fsk inconclusive (no result: ERK AVP block)
OC[C@@H](O)[C@@H](O)[C@@H](O)[C@@H](O)c1nc2ccc(Cl)cc2[nH]1	none
CCS(=O)(=O)N1CCN(c2cccc(C)c2C)CC1	CRE-bla Fsk inconclusive, ERK AVP block inconclusive (no result: TSHR ag)
Cc1cc(C(=O)OCc2nnc(-c3ccccc3)o2)c(C)n1-c1ccccc1	HEK293 cAMP ctrl 12.6µM, TSHR ag inconclusive
CCn1c(=N)n(CC(O)COc2cccc(C)c2)c2ccccc21 (configuration not stated)	HEK293 cAMP ctrl inconclusive, TSHR ag inconclusive, CRE-bla Fsk inconclusive
